Test results published in PubChem BioAssay (NCI).
This is part of a sample that, as a whole, favours compounds with a hit. Of some 79,000 tested, about 15% had one in any assay. Unmarked numbers belong to inactive results. No stated cut-off is given here; in the data, active means growth inhibition above about 70%; inactive means the rest.

Experiment: NCI Yeast Anticancer Drug Screen. Data for the bub3 strain (AID 167)
Details: S. cerevisiae bub3 mutant strain, at 50.0 µM, hits give high values
Outline: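 Whole-cell yeast assay. The mutant strain was incubated with compounds, and growth inhibition was determined by comparison with vehicle-treated cells.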
With `Cc1ccc(S(=O)(=O)N/N=C2\CCC3CC2C3(C)C)cc1` (stereo not given) the growth inhibition was -6.05%. With `CC1=C(CC2C(=O)N(c3ccccc3)S(=O)(=O)NC2C)C(=O)N(c2ccccc2)S(=O)(=O)N1C` (stereo not given) the growth inhibition was -1.65%. Compound `O=C(Nc1nncs1)c1ccncc1` has a growth inhibition of -28.8%. In the case of `Cc1c(Cl)cccc1NC(=O)C1CC(Br)C(Br)CC1C(=O)O` (stereo not given), the growth inhibition was 9.35%. `CCN(CC)CCCNc1cc(OC)c(Cl)c2cccnc12` showed a growth inhibition of -19.8%. `Cc1ccc(C(=O)NO)cc1` gave a growth inhibition of 13.8%. `NC(N)=NS(=O)(=O)c1ccc(NC(=O)c2cccc3c(N)c4ccccc4nc23)cc1` gave a growth inhibition of -9%. With `CCCCCCCSCC1OC(n2cnc3c(N)ncnc32)C(O)C1O` (stereo not given) the growth inhibition was 3.1%. Work on `C=CC1CC1(Cl)Cl` (stereo not given) yielded a growth inhibition of 0.5%. Work on `CC1=C/C(=C(/c2cccc(S(=O)(=O)O)c2)c2cc(C)c(O)c(C(=O)O)c2)C=C(C(=O)O)C1=O` yielded a growth inhibition of -3.7%. Work on `Cc1nn(-c2ccccc2)c2c1N=C(C(=O)O)CC(c1ccccc1)=N2` yielded a growth inhibition of 16.7%. Work on `O=C1C[CH]([Ge](=[O])[O][Ge](=[O])[CH]2CC(=O)NC(=O)N2)NC(=O)N1` (stereo not given) yielded a growth inhibition of -5.3%. `O=c1cccccc1Cl` gave a growth inhibition of 40.8%. `COc1cccc(NC(=S)/C(=C(/[O-])c2ccc([N+](=O)[O-])cc2)[n+]2cccc3ccccc32)c1` gave a growth inhibition of 28.2%. `CC1(C)N=C(/C(Cl)=[N+](/[O-])C(=O)c2ccc(F)cc2)C(C)(C)N1O` gave a growth inhibition of -25.8%. `CC1(C)CC([N+](C)(C)CCCCCC[N+](C)(C)C2CC(C)(C)N(O)C(C)(C)C2)CC(C)(C)N1O` showed a growth inhibition of -3%. Compound `CCOC(=O)CC(=O)Nc1cc(C)cc(C)n1` has a growth inhibition of 25.1%. With `COC(=O)NC(Cc1ccccc1)NC(=O)OC(C)(C)C` (stereo not given) the growth inhibition was -4.25%. In the case of `CCCNc1cc2c(cc1Br)-c1ccccc1C2=O`, the growth inhibition was 19.1%. With `Oc1ccccc1C=Nc1ccc(I)cc1.Oc1ccccc1C=Nc1ccc(I)cc1.[Co]` the growth inhibition was 17.6%. `CC1=C(C)CC2C(=O)c3c(O)ccc(O)c3C(=O)C2C1` (stereo not given) showed a growth inhibition of 39.9%. For `COc1ccc(Cc2ccccc2)cc1`, the growth inhibition was -4.55%. For `O=C(COc1ccc(Cl)cc1)Nc1nccs1`, the growth inhibition was 20.4%. `Cc1cc(Cl)c(Cl)cc1Cl` showed a growth inhibition of -6.35%. `COC(=O)c1cc(OC)c(O)c(OC)c1` gave a growth inhibition of 4.05%. With `OCc1cc(Cl)cc(Cc2cc(Cl)cc(Cc3cc(Cl)cc(Cc4cc(Cl)cc(Cc5cc(Cl)cc(CO)c5O)c4O)c3O)c2O)c1O` the growth inhibition was -18.9%. Compound `O=C(Cc1ccccc1)c1c[nH]c2c(O)ccc(O)c12` has a growth inhibition of -13.9%. For `CCCC(=O)OCC(C)(C)CC(C)C`, the growth inhibition was -14.5%. With `CC(=O)NC1C(O)C(NC(C)=O)C(OC(C)=O)C(OC(C)=O)C1OC(C)=O` (stereo not given) the growth inhibition was -0.15%. In the case of `O=C(NC1C2CC3CC(C2)CC1C3)c1cc(/C=C/c2ccccc2)[nH]c(=S)n1` (stereo not given), the growth inhibition was -2.25%. In the case of `CCCCCCCCCCCCCCCCCC(=O)O`, the growth inhibition was -17.1%. In the case of `[O-][N+]1(CC[N+]2([O-])CCCCC2)CCCCC1`, the growth inhibition was -0.65%. `C=CCS(=O)(=O)c1ccc(Cl)cc1` gave a growth inhibition of 0.95%. In the case of `CC(C)C1OC2(CCCCC2)OCC1(C)C` (stereo not given), the growth inhibition was 21.1%. Work on `CC(=O)Oc1ccc(NCNc2ccc(OC(C)=O)cc2)cc1` yielded a growth inhibition of -2.25%. `CC1S(=O)(=O)OCCCOS1(=O)=O` gave a growth inhibition of -2.45%. `Cc1cc(N(CCC#N)CCC#N)ccc1/C=C(\NC(=O)/C=C/c1ccccc1)C(=O)N=[N+]=[N-]` showed a growth inhibition of -21.1%. In the case of `CC1CC(c2ccccc2)S(=O)(=O)O1` (stereo not given), the growth inhibition was 35%. `Cc1ccc(-c2cc(=O)c3cc(C)c(C)c(C(=O)O)c3o2)cc1` showed a growth inhibition of 7.1%. With `Cc1ccc(S(=O)(=O)NCNS(=O)(=O)c2ccc(C)cc2)cc1` the growth inhibition was -15.8%.
